Assay outcomes from PubChem BioAssay.
KCNQ2 inh: blocks the rat KCNQ2 potassium channel. O88943. CHO-K1 KCNQ2, FluxOR thallium flux, 20 min; hits give low values. B-score at 10 µM. 310,000 compounds, 1.1% hits. AID 2156;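 active = fluorescence ratio B-score at most minus 3 library SDs, with starting brightness B-score within 2 library SDs, cut at about -5.5 in these data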
Target sequence (O88943 whole entry, looked up): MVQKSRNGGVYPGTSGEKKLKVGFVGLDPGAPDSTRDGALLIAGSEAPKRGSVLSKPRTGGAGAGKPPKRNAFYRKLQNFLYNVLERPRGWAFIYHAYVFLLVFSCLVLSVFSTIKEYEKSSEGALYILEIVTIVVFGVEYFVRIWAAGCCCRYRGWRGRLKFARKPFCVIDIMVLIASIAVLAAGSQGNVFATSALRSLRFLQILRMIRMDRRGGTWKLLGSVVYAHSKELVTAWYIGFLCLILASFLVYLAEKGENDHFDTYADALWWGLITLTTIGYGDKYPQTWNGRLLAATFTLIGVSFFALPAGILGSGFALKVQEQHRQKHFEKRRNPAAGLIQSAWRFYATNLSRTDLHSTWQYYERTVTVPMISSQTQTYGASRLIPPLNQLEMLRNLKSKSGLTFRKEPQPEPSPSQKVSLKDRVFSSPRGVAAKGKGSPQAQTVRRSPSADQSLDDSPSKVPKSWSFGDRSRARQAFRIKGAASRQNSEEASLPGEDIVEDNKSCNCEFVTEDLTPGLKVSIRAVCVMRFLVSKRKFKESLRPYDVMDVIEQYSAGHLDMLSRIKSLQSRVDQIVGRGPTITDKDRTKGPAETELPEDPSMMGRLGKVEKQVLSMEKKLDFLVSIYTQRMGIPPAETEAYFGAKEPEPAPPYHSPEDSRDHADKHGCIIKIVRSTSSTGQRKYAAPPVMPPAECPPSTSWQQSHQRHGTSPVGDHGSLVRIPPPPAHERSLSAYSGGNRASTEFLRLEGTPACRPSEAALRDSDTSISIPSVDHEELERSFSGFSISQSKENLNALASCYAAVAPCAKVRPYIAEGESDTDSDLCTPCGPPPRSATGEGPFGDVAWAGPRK
KCNQ2 enhance: enhances the rat KCNQ2 potassium channel; O88943; 310,000 compounds, 0.54% hits; B-score at 10 µM; CHO-K1 KCNQ2, FluxOR thallium flux fluorescence; hits give high values;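 active = fluorescence ratio B-score at least 3 SD of library B-scores, with initial fluorescence B-score within 3 of them, cut at about 5.3 in these data; same plate scores as AID 2156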;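 note: B-score of peak minus minimum over baseline fluorescence ratio after K+ and Tl+ stimulus; positive B-score means potentiation of KCNQ2 with more thallium influx and brighter signal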
* marks the source's active call; other numbers are inactive results; i = inactive; . = no result given. Only some compounds are listed: those with a hit (about 1.6% of all), similar ones and a draw of the others.

SMILES	KCNQ2 inh	KCNQ2 enhance
O=[N+]([O-])c1ccc(NC(=S)NCc2ccncc2)cc1	i	1.6
C=CCC1(C#N)C(SC)=NC2=C(C(=O)CC(C)(C)C2)C1c1ccc(Br)cc1 (configuration not stated)	-6.6*	-6.6
COC(=O)C(CC(=O)c1ccc(Br)cc1)n1ccnc1 (configuration not stated)	-6.2*	-6.2
Cc1ccccc1OCC(=O)Nc1ccccc1N1CCC(C)CC1	-6.2*	-6.2
O=C(Nc1ccc(F)cc1F)c1cccn1-c1ncc(C(F)(F)F)cc1Cl	i	.
O=C(Nc1ccccc1)N1CCC(C(=O)N2CCCC(C(F)(F)F)C2)CC1 (configuration not stated)	i	0.95
Cc1ccc(NC(=S)NCCSc2ccc(Cl)cc2)cc1	i	3.2
Nc1ccc(C(=O)Nc2ccccc2C(=O)O)cc1	i	0.33
CC1=NN(c2ccc(C)cc2)C(=O)/C1=C\C=C\c1ccccc1	i	.
C=CCn1c(COc2ccc(Cl)cc2)nnc1SCc1ccc(C#N)cc1	i	.
CCn1c(SCc2c(Cl)cccc2Cl)nc2nc3c(cc2c1=O)CCCC3	-6.7*	-6.7
O=C(Nc1cccc(Cl)c1N1CCCC1)c1ccc(Br)o1	-7.9*	-7.9
CCOC(=O)C1(c2ccccc2)NC(c2ccccc2C)C2C(=O)N(c3ccc4c(c3)OCO4)C(=O)C21 (configuration not stated)	-7*	-7
CC(C)Cc1nc(N2CCN(C(=O)C(C)C)CC2)c(C#N)c2c1CCC2	-6.5*	-6.5
COc1ccc(C)cc1NC(=O)C(=O)NNC(=O)COc1ccc(Cl)cc1	i	11*
COc1ccc(Oc2ccc(C(F)(F)F)cc2NC(=O)c2ccc(F)cc2)cc1	i	.
Cc1ccc(C(=O)N/C(=C\c2ccc(-c3cccc([N+](=O)[O-])c3)o2)C(=O)NCCCN(C)C)cc1	i	1.7
CC(CCc1ccco1)N(C)S(=O)(=O)c1csc(C(N)=O)c1 (configuration not stated)	i	0.17
COc1ccccc1N(C)C(=O)c1cc(S(=O)(=O)N2CCCC2)cn1C	i	.
COc1ccc(CNC(=O)CCNS(=O)(=O)c2cc(Br)cnc2N)cc1	i	.
c1ccc(CNc2cncnc2)cc1	i	0.97
Cc1ccc(-c2nnc(N3CCC(C)CC3)c3ccccc23)cc1	i	.
Cc1c(OCC(=O)N[C@@H](Cc2ccccc2)C(=O)O)ccc2c1oc(=O)c1ccccc12	i	.
COc1ccc(NC(=O)COC(=O)CC23CC4CC(CC(C4)C2)C3)c([N+](=O)[O-])c1	-6.1*	-6.1
CCOc1ccc(CN2CCCC(CO)(Cc3ccccc3F)C2)cc1 (configuration not stated)	i	0.61
SMILES	KCNQ2 inh	KCNQ2 enhance
O=C(CNC(=O)c1ccccc1)OCC(=O)N1N=C(c2ccc(Cl)cc2)CC1c1ccco1 (configuration not stated)	i	.
Cc1cc(C(C)(C)C)oc1C(=O)N(CC(=O)NC1CCCC1)Cc1ccccc1	i	.
CCCCNC(=S)N(CCN(C)C)Cc1cc2cc3c(cc2[nH]c1=O)OCCO3	i	0.02
NC(=O)c1c(/N=C/c2cccnc2)sc2c1CCCC2	i	1.3
C/C(N)=C(/C#N)C(=O)CSc1nc2ccccc2c(=O)n1-c1ccc(C)c(Cl)c1	i	0.14
CC(C)SCCCOc1ccc(C(C)(C)C)cc1	-5.8*	-5.8
CC(OC(=O)Cn1[nH]c(=O)c2ccccc2c1=O)C(=O)Nc1cccc(Cl)c1 (configuration not stated)	i	1.1
COc1ccc(S(=O)(=O)NCCCn2ccnc2)cc1C(C)(C)C	i	0.09
COc1ccc(OC)c(C(=O)CSc2nccc(-c3ccc(Br)cc3)n2)c1	-6.4*	-6.4
CC(=O)c1cccc(NC(=O)C2CCN(C(=O)c3cccs3)CC2)c1	i	1.1
CC(C)Oc1cccc(C(=O)C2CCCN(Cc3ccc(Oc4ncccn4)cc3)C2)c1 (configuration not stated)	-7.8*	-7.8
O=C(NC(=S)Nc1ccc2[nH]c(=O)[nH]c2c1)c1ccccc1[N+](=O)[O-]	i	0.16
O=C(Nc1nc(-c2ccccc2)cs1)c1ccc(N2CCOCC2)c([N+](=O)[O-])c1	-7.8*	-7.8
CCc1cccc(CC)c1NC(=O)c1ccccc1CCc1ccccc1	-6.1*	-6.1
Cc1ccc(-c2cc(C(=O)NCc3ccccn3)c3ccccc3n2)cc1C	-6.1*	-6.1
CC(=O)N1c2ccc(S(=O)(=O)NCC3CCC(C(=O)NCc4ccco4)CC3)cc2CC1C (configuration not stated)	i	.
CCCc1cc(-c2n[nH]c(=S)n2CC(C)C)cs1	i	6.4*
COc1ccc(NC(=O)C(Cl)=C(Cl)Cl)cn1	i	.
N=c1c2c3c(sc2ncn1Cc1ccco1)CCCCC3	i	0.74
COc1ccc(NC(=O)/C(Cl)=C(/Cl)S(=O)(=O)Cc2ccccc2)cn1	i	5.5*
CC(C)NC(=O)CSc1nc2ccccc2n1CC(=O)N(C(C)C)C(C)C	i	0.34
CCN1CCN(c2c(C=O)c(Cl)nc3ccc(OC)cc23)CC1	i	1.9
COc1cc(-c2nc3ccccn3c2NCC2CCCO2)ccc1O (configuration not stated)	i	0.81
N#Cc1ccc(C(=O)Nc2cccc3ccccc23)c(F)c1	i	1.3
C/C(=C\C(=S)Nc1ccccc1)Nc1ccc2ccccc2c1	-6.3*	-6.3
SMILES	KCNQ2 inh	KCNQ2 enhance
Cc1nn2c(N3CCN(C(=O)c4ccco4)CC3)cc(C(C)(C)C)nc2c1-c1ccccc1	-6.5*	-6.5
COc1ccccc1NC(=O)Cc1nnc(SCC(=O)c2ccc(F)cc2)n1C	i	0.57
COc1ccc(OC(C)C(=O)N(C)Cc2nc(-c3ccc(OC)cc3)no2)cc1 (configuration not stated)	i	.
COc1ccc(/C=C2\SC(=S)N(N3CCOCC3)C2=O)c(OC)c1	i	.
CCOc1ccc(NC(=O)CN(C)C(=O)c2ccc(=O)[nH]c2)cc1OCC	i	.
Cc1ccc(C)c(OCc2cc(C(=O)N3CC[C@@H]4CCCC[C@H]4C3)no2)c1	-6.5*	-6.5
CCCN(CC1CC1)c1nc(N)c(C#N)c(CC#N)c1C#N	i	.
Cc1ccc(N2CC(C(=O)OCc3nc(N)nc(Nc4ccccc4C)n3)CC2=O)cc1 (configuration not stated)	i	0.86
CC(NC(=O)CCCCCN1C(=O)c2ccccc2C1=O)c1ccc2c(c1)CCCC2 (configuration not stated)	i	4.2
Cc1oc2ccc(OCc3ccccc3Cl)cc2c1C(=O)O	i	2.9
COc1ccccc1NC(=O)Cn1c2ccccc2c2nc3n(c(=O)c21)CCS3	i	1.1
Cc1noc(C)c1COc1cccc(C(=O)OCC(=O)NCCN2C(=O)CSC2=O)c1	i	8.3*
CCCN(CCC)C(=O)CC(c1ccccc1)c1cc(C)ccc1O (configuration not stated)	-6*	-6
CC1CCN(c2cc(N)c(Cl)cc2[N+](=O)[O-])CC1	-6.5*	-6.5
CN(C)CCN(C(=O)c1ccc2c(c1)OCCO2)c1nc2cc3c(cc2s1)OCO3	i	.
O=C(Nc1ccccc1N1CCN(C(=O)c2ccccc2)CC1)c1ccc(Br)o1	i	.
O=C(/C=C/NCc1cccnc1)c1ccc(Br)cc1	i	0.68
COCCNC(=O)CSc1ccccc1C(=O)NCC1CCCCC1	i	0.1
